Several values for one entry are separate records, joined by “and”; a condition that tells them apart may be missing. Equal values may be shown once. Inconclusive results are not listed. For some of these results: Results with a measured potency or affinity are listed apart. More than one record can exist for a structure, and the calls need not agree. Activity calls are given as the source filed them. Unless noted, no rule for the calls is given here.
Experiments:
[1] = kinase inhibitors against Plasmodium liver-stage infection, cell-based, known kinase inhibitor set, luminescence, hepatoma host viability (AID 624392); details: Plasmodium liver stage in hepatoma cells, luciferase luminescence, concentration not given here; liver cell % of control: measured here: host liver cell viability; parasite % of control: stronger effect = lower value;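 also: infected cells incubated roughly two days before readout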
[2] = sensitizers of A549 cells to miR-34 induction, primary screen, imaging, A549 dox-inducible miR-34, nuclei and caspase counts (AID 1347080;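 active = compounds whose cell count with miR-34 switched on is under 0.7 times the count with it off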); details: A549 miR-34 inducible, Hoechst nuclei count, 48 h
[3] = survival rescue of mitochondrial mutant cells in low glucose, primary screen, MELAS cybrids, Rieske KO mouse fibroblasts, CellTiter-Glo (AID 1508586;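 active = mean z-score across replicates of 1.96 or higher in either the MELAS or the Rieske mutant cell line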;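 also: z relative to plate mean and SD of compound and empty wells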)
[4] = polyglutamine-triggered caspase-3 activation inhibitors, cell-based (AID 1583); details: polyglutamine-induced caspase-3 activation, cell assay; stronger effect = higher value;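 tested at 10 µM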
[5] = suppressors of polyQ aggregation in yeast, 75Q-TubU reporter (AID 1593); details: Yeast 75Q polyglutamine aggregation reporter
[6] = rescue of polyQ-huntingtin neuronal dysfunction in worms, whole organism, C. elegans mechanosensory neurons, N-terminal huntingtin (AID 1599); details: touch response, stronger effect = higher value
[7] = inhibitors of mitochondrial cytochrome c release, biochemical, purified mitochondria (AID 1603); details: stronger effect = lower value;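 also: mouse liver mitochondria challenged with calcium chloride; signal normalized to the plate average as 100%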
[8] = inhibitors of polyQ protein aggregation (AID 1604); details: polyglutamine-induced protein aggregation inhibition assay; stronger effect = higher value; tested at 2.5 µM
[9] = enhancers of glutamate uptake in motor neurons, MN-1 cell line (AID 1612); details: MN-1 motor neuron cells, stronger effect = higher value;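 also: tested at 1 µM final; 0% = mean of DMSO vehicle wells on each plate; positive means more glutamate uptake than control and negative means less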
[10] = reducers of polyQ inclusions in PC12 cells, cell-based, NGF-treated PC12, GFPQ80 (AID 1614); details: PC12 NGF-treated GFP-polyQ80 inclusion reduction;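 also: lower means fewer inclusions and 0 means no inclusions at all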
[11] = suppressors of polyglutamine aggregation in yeast, 75Q-TubH (AID 1616); details: S. cerevisiae 75Q-TubH polyglutamine aggregation suppression; stronger effect = higher value
[12] = hESC survival regulators, cell-based (AID 493140); details: human embryonic stem cell survival screen; stronger effect = higher value;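 also: cells exposed to compounds for four days before counting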
[13] = liver-stage malaria parasite growth inhibition, primary screen, cell-based, HepG2, luciferase luminescence, HepG2 viability (AID 624349; in the data active = parasite load remaining mostly below about 12%, no sharp cut-off; inactive = mostly above about 10%;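 also: 100% = mean of DMSO negative control wells on the same plate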); details: P. berghei liver stage in HepG2, luciferase luminescence, concentration not given here; parasite load remaining: stronger effect = lower value; viability: measured here: HepG2 viability without parasites
[14] = molecular target: Mitogen-activated protein kinase 7 (Homo sapiens) (UniProt Q13164); test: ERK5 transactivation activators in reporter cells, primary screen, cell-based, HTS (AID 1508626;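 active = luciferase signal above three times the same-plate solvent-only control wells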;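 also: luciferase driven by Gal4-ERK5 fusion binding five Gal4 sites before minimal TATA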); details: HeLa Gal4-ERK5 transactivation, 18 h, at 5 µM, stronger effect = higher value
Chain of Mitogen-activated protein kinase 7 (Homo sapiens) (Q13164 whole entry, looked up, the tested form may be a part): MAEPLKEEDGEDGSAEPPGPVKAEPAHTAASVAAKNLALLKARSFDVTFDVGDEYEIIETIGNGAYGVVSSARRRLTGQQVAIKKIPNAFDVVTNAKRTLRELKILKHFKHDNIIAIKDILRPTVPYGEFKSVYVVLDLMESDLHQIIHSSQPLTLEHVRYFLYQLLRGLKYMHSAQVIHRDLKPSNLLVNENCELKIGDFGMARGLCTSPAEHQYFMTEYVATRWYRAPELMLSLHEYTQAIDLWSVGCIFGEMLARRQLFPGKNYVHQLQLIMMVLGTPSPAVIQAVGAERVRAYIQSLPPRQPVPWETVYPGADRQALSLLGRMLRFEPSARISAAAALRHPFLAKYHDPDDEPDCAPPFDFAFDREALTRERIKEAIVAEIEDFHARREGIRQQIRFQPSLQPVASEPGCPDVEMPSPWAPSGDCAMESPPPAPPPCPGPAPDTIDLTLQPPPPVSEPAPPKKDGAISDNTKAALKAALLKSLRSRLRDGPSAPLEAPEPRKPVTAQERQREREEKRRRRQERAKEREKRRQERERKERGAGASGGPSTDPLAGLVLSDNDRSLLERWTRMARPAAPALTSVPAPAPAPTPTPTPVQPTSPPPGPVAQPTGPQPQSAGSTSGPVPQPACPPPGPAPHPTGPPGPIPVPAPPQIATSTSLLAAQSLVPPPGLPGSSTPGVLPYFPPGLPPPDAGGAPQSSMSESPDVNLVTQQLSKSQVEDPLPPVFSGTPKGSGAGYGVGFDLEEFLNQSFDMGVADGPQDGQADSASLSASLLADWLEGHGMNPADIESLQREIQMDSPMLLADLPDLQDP

[15] = molecular target: NAD(+) hydrolase SARM1 (Homo sapiens) (UniProt Q6SZW1); test: SARM1 TIR NADase inhibitors, cell lysate, NAD-Glo luminescence (AID 1508614;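 active = compound whose remaining NAD level is above about 45 nM, limit read from the data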;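 also: higher remaining NAD means stronger inhibition of SARM1 NADase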); details: SAM-TIR HEK293T lysate NADase, at 1 µM, stronger effect = higher value
Chain of NAD(+) hydrolase SARM1 (Homo sapiens) (Q6SZW1 whole entry, looked up): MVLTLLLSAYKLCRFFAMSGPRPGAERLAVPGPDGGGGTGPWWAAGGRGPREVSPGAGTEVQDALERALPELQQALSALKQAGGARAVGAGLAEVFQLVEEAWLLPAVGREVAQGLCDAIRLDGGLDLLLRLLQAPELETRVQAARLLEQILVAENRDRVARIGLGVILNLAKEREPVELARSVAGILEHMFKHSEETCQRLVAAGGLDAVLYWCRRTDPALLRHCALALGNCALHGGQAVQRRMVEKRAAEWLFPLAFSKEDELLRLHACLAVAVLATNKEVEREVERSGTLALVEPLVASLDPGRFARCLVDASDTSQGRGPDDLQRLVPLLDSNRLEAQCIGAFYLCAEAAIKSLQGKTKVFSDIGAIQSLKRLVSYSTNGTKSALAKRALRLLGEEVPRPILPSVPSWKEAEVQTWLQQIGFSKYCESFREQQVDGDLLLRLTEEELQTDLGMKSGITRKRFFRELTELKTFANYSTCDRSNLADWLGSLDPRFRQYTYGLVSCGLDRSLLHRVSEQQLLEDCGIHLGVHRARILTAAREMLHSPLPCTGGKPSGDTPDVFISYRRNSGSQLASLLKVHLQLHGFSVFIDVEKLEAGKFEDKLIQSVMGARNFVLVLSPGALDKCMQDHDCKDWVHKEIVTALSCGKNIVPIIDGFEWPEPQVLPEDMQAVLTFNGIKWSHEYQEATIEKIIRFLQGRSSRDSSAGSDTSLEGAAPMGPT

[16] = protection against mutant huntingtin cytotoxicity, PC12 cells, LDH release (AID 1610); details: PC12 mutant huntingtin toxicity, final LDH at 4 uM, stronger effect = lower value
[17] = viability rescue of complex I mutant cybrids, primary screen, cell-based, galactose medium, ATP luminescence (AID 1645843;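 active = z-score of at least 1.8 in each of two replicates, scored against plate mean and spread of sample wells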;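 also: positive z means more ATP and so rescue of galactose-driven cybrid death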); details: complex I mutant cybrid cells, 72 h, stronger effect = higher value
[18] = molecular target: ATP-dependent translocase ABCB1 (Homo sapiens) (UniProt P08183); test: MDR1 (ABCB1) efflux transporter inhibition, cell-based (AID 377; in the data active = fluorescence slope change above about 50%); details: MDR1-expressing cells, fluorescent substrate accumulation slope; stronger effect = higher value; concentration not given here
Chain of ATP-dependent translocase ABCB1 (Homo sapiens) (P08183 whole entry, looked up): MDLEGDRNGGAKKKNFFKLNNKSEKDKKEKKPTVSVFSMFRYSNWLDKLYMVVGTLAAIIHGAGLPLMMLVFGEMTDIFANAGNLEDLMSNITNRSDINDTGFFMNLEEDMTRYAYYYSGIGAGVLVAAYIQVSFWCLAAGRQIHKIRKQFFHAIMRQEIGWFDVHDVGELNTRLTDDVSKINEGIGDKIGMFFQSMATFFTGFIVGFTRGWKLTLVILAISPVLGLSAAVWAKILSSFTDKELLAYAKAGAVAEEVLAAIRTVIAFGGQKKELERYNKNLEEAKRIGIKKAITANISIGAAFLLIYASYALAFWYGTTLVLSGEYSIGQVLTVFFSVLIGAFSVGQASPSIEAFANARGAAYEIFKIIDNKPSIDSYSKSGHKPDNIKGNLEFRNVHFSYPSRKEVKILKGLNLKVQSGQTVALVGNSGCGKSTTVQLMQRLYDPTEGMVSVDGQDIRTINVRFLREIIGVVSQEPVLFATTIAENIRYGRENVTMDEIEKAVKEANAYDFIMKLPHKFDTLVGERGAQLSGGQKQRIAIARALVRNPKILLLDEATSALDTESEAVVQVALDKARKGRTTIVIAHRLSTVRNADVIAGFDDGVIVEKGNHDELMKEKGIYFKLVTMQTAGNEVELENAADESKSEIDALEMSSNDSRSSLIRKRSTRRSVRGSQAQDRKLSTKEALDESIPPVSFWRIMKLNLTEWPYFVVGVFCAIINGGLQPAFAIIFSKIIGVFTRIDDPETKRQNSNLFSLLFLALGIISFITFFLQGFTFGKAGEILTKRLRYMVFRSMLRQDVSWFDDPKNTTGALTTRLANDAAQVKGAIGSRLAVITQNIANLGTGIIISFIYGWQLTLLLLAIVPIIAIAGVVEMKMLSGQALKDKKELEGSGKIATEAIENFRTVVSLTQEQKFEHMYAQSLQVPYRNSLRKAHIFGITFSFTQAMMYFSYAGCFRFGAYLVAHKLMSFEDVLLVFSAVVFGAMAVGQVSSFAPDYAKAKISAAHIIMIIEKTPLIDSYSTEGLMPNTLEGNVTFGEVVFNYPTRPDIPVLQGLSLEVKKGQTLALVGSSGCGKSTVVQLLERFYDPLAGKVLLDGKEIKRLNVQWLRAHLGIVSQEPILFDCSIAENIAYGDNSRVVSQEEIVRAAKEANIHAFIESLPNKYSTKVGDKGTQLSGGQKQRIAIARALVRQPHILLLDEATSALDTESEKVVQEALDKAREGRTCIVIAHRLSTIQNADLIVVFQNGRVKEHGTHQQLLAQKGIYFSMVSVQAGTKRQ

[19] = stronger effect = lower value, cell number ratio, induced over uninduced
[20] = measured here: relative caspase fold change +Dox/-Dox
[21] = measured here: total cells with miR-34 induction, stronger effect = lower value
[22] = measured here: total cells without miR-34 induction
[23] = MELAS cybrid survival, CellTiter-Glo 48 h, stronger effect = higher value
[24] = Rieske KO mouse fibroblast survival, CellTiter-Glo 72 h

O=C1NC(=O)C(=Cc2ccc(-c3ccc(F)cc3O)o2)S1
liver cell % of control [1]: 115% and 104% and 93.4%
parasite % of control [1]: 1.06% (inactive) and 3.29% (inactive) and 2.91% (inactive)
fold change [2, 19]: 0.91 (inactive)
fold change [2, 20]: 0.626
cell count [2, 21]: 8670
cell count [2, 22]: 9530
z-score [3, 23]: -0.351 (inactive)
z-score [3, 24]: -0.0319

COc1ccc(-c2cc(=O)c3c(O)cc(O)cc3o2)cc1
inhibition [4]: -17.1%
score [5]: 1.2
rescue above control [6]: 10.4
cytochrome c release ratio [7]: 0.89
inhibition of aggregation [8]: 41.2%
glutamate uptake change [9]: -9.64%
inclusion score [10]: 2
aggregation suppression score [11]: 0.73
survival [12]: 3.33 (inactive)
parasite load remaining [13]: 73.8% (inactive) and 91.5% (inactive)
viability [13]: 92.5% and 92.4%
fold change [2, 19]: 0.79 (inactive)
fold change [2, 20]: 1.12
cell count [2, 21]: 7540
cell count [2, 22]: 9550
luciferase signal [14]: 40 AU (inactive)

O=C1NC(=O)C(=Cc2cccc(C(F)(F)F)c2)S1
liver cell % of control [1]: 81.5% and 80.8% and 97.3%
parasite % of control [1]: 0.631% (inactive) and 2.17% (inactive) and 7.31% (inactive)
fold change [2, 19]: 0.809 (inactive)
fold change [2, 20]: 0.469
cell count [2, 21]: 7740
cell count [2, 22]: 9570
z-score [3, 23]: -0.352 (inactive)
z-score [3, 24]: 0.482

CN(C)CC=CC(=O)Nc1cc2c(Nc3ccc(F)c(Cl)c3)ncnc2cc1OC1CCOC1 (stereo unspecified)
liver cell % of control [1]: 39.8% and 42.2% and 47.1%
parasite % of control [1]: 0.262% (inactive) and 0.42% (inactive) and 32.1% (inactive)
fold change [2, 19]: 0.839 (inactive)
fold change [2, 20]: 1.69
cell count [2, 21]: 2280
cell count [2, 22]: 2710
z-score [3, 23]: 5.09 (active)
z-score [3, 24]: 0.143

C=CC1=C(C(=O)O)N2C(=O)[C@@H](NC(=O)/C(=N\OCC(=O)O)c3csc(N)n3)[C@H]2SC1
parasite load remaining [13]: 141% (inactive)
viability [13]: 105%
fold change [2, 19]: 0.851 (inactive)
fold change [2, 20]: 1.38
cell count [2, 21]: 8960
cell count [2, 22]: 10500
z-score [3, 23]: 0.308 (inactive)
z-score [3, 24]: 0.0804

C[C@H](Cn1cnc2c(N)ncnc21)OCP(=O)(O)O
fold change [2, 19]: 0.942 (inactive)
fold change [2, 20]: 0.901
cell count [2, 21]: 9100
cell count [2, 22]: 9660
remaining NAD [15]: 10 nM (inactive)

CC(Cc1ccc(O)c(O)c1)C(C)Cc1ccc(O)c(O)c1 (stereo unspecified)
inhibition [4]: -3.14%
score [5]: 0.83
rescue above control [6]: -2.86
cytochrome c release ratio [7]: 3.11
inhibition of aggregation [8]: -17%
normalised LDH release [16]: 0.415
glutamate uptake change [9]: 67.2%
aggregation suppression score [11]: 0.665
fold change [2, 19]: 1.04 (inactive)
fold change [2, 20]: 1.01
cell count [2, 21]: 5990
cell count [2, 22]: 5750

CCn1c(-c2nonc2N)nc2c(C#CC(C)(C)O)ncc(OCC3CCCNC3)c21 (stereo unspecified)
liver cell % of control [1]: 56.6% and 72.4% and 90.5%
parasite % of control [1]: 1.73% (inactive) and 5.98% (inactive) and 27.8% (inactive)
fold change [2, 19]: 0.949 (inactive)
fold change [2, 20]: 0.738
cell count [2, 21]: 6620
cell count [2, 22]: 6980
z-score [3, 23]: -0.704 (inactive)
z-score [3, 24]: 0.217

C[C@]1(OC(=O)/C=C/c2ccccc2)C[C@@H](O)[C@]2(O)C=CO[C@@H](O[C@@H]3O[C@H](CO)[C@@H](O)[C@H](O)[C@H]3O)[C@@H]21
parasite load remaining [13]: 121% (inactive)
viability [13]: 74.8%
fold change [2, 19]: 0.943 (inactive)
fold change [2, 20]: 0.61
cell count [2, 21]: 9240
cell count [2, 22]: 9800
luciferase signal [14]: 28 AU (inactive)

CON=C1C[C@]2(C[C@@H]3C[C@@H](C/C=C(\C)C[C@@H](C)/C=C/C=C4\CO[C@@H]5[C@H](O)C(C)=C[C@@H](C(=O)O3)[C@]45O)O2)O[C@H](/C(C)=C/C(C)C)[C@H]1C
fold change [2, 19]: 1 (inactive)
fold change [2, 20]: 0.955
cell count [2, 21]: 3250
cell count [2, 22]: 3250
remaining NAD [15]: 10 nM (inactive)

Cc1ccc([N+](=O)[O-])cc1S(=O)(=O)N(C)N=Cc1cnc2ccc(Br)cn12
liver cell % of control [1]: 52.2% and 52.1% and 55.5%
parasite % of control [1]: 4.51% (inactive) and 2.82% (inactive) and 2.1% (active)
fold change [2, 19]: 0.935 (inactive)
fold change [2, 20]: 0.896
cell count [2, 21]: 837
cell count [2, 22]: 896
z-score [3, 23]: -0.394 (inactive)
z-score [3, 24]: -2.82

CN=C(N)NCCCC(N)C(=O)O (stereo unspecified)
inhibition [4]: 9.27%
score [5]: 2.21
rescue above control [6]: -4.19
cytochrome c release ratio [7]: 0.94
inhibition of aggregation [8]: -4.76%
glutamate uptake change [9]: 3.17%
inclusion score [10]: 2
aggregation suppression score [11]: 1.06
fold change [2, 19]: 0.944 (inactive)
fold change [2, 20]: 1.42
cell count [2, 21]: 9430
cell count [2, 22]: 9990
z-score [17]: 1.06 (inactive)

O=C1Cc2c([nH]c3ccc(Br)cc23)-c2ncccc2N1
parasite load remaining [13]: 39% (inactive)
viability [13]: 165%
fold change [2, 19]: 0.879 (inactive)
fold change [2, 20]: 0.672
cell count [2, 21]: 2970
cell count [2, 22]: 3380
z-score [3, 23]: 1.05 (inactive)
z-score [3, 24]: -2.27

CC(=O)O[C@H]1C[C@@]2(C)[C@@H](C[C@@H](O)[C@H]3[C@@]4(C)CC[C@@H](O)[C@@H](C)C4CC[C@@]32C)/C1=C(\CCC=C(C)C)C(=O)O (stereo partly specified)
parasite load remaining [13]: 147% (inactive)
viability [13]: 140%
fold change [2, 19]: 0.911 (inactive)
fold change [2, 20]: 1.1
cell count [2, 21]: 8570
cell count [2, 22]: 9410
z-score [3, 23]: -3.27 (inactive)
z-score [3, 24]: -2.48

C=C1CC[C@H](O)C/C1=C/C=C1\CCC[C@]2(C)[C@@H]([C@H](C)CCCC(C)C)CC[C@@H]12
fluorescence slope change [18]: 59.6% (active)
parasite load remaining [13]: 130% (inactive)
viability [13]: 106%
fold change [2, 19]: 0.889 (inactive)
fold change [2, 20]: 1.52
cell count [2, 21]: 8940
cell count [2, 22]: 10100
remaining NAD [15]: 10 nM (inactive)
luciferase signal [14]: 48 AU (inactive)

COC1C=CO[C@@]2(C)Oc3c(C)c(O)c4c(O)c(c5c(nc6cc(C)ccn65)c4c3C2=O)NC(=O)C(C)=CC=CC(C)C(O)C(C)C(O)C(C)C(OC(C)=O)C1C (stereo partly specified)
fold change [2, 19]: 0.986 (inactive)
fold change [2, 20]: 1.96
cell count [2, 21]: 9910
cell count [2, 22]: 10000
z-score [17]: 1.96 (active)

Reference: PubChem BioAssay
